Experimental data taken from PubChem BioAssay (NCI).
This is part of a sample that, as a whole, favours compounds with a hit. Of some 79,000 tested, about 15% had one in any assay. A number with no mark means an inactive call. Cut-off read from the data, not from the text of the source: active = growth inhibition above about 70%; inactive = the rest. Where a SMILES comes first, the peptide text is derived from it. [ ]: non-standard residue; d: D form. ξ: configuration not given here. ξF = NC(Cc1ccccc1)C(=O)O

Assay: NCI Yeast Anticancer Drug Screen. Data for the rad50 strain (AID 155);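 note: 0% = growth of vehicle-only cultures of the same strain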
Settings: S. cerevisiae rad50 strain growth inhibition; at 50.0 µM; active compounds read high
How it was run: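 Relative growth inhibition (compound vs vehicle) was measured in yeast with a defined repair-gene alteration.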

First: C=CC1=C(C)C2=NC1=CC1=NC(=C(CC)/C1=C\O)C=C1N=C3C(=C1C)C(=O)[C@H](C(=O)OC)C3=C1NC(=C2)[C@@H](C)[C@@H]1CCC(=O)O
Second: COC(=O)C(C(=O)C(=O)Nc1c(C)cccc1C(C)(C)C)c1nc2ccc(Cl)cc2[nH]c1=O (centres undefined)
The growth inhibition of the first is lower: -19.7% for the first, -7.9% for the second.

First: CCOC(=O)c1cc(C)nc2c1c(=O)n(-c1ccccc1)c(=O)n2CCCCN1CCN(c2ncccn2)CC1
Second: CCOc1ccc(N2C(=O)C3C4c5ccccc5C(c5ccccc54)C3C2=O)cc1 (centres undefined)
The growth inhibition of the first is lower: 9.75% for the first, 27% for the second.

Compared with `CC1(C)OC(=O)C(=Cc2c(Cl)cccc2Cl)C(=O)O1`, `Cc1c(Cl)cccc1NCN1C(=O)c2ccccc2C1=O` is higher in growth inhibition: 0.05% for the first, 9.65% for the second.

Going from `C=CCNC(=S)N/N=C\c1cc(OC)c(OC)c(OC)c1` to `COc1cc(/C=N/NC(=O)c2ccncc2)cc(OC)c1OC`, the growth inhibition rises from -18.8% to -14.2%.

Going from `COc1ccc2c(C)cc(N/N=C/c3ccc(C)s3)nc2c1` to `COc1ccc2nc(NC(=O)/C(C#N)=C/c3ccccc3)sc2c1`, the growth inhibition rises from -23.4% to 5.9%.

First: CCn1c2[n+](c3ccccc31)CCC2
Second: Cn1/c(=N\N=C\C(=O)O)sc2ccccc21
The growth inhibition of the first is lower: -28.6% for the first, -6.1% for the second.

Going from `COc1ccc(/C=C(\C#N)c2ccc(C)cc2)cc1OC` to `COc1ccc(-c2cc(=O)c3c(C)cc(O)cc3o2)cc1OC`, the growth inhibition falls from 50.4% to 6.55%.

Compared with `CC1(C)C2CCC1(CS(=O)(=O)O)C(=O)C2` (centres undefined), `C[C@@H]1C[C@](O)([C@@H](C)Cl)C(=O)O[C@@H]2CCN3CC=C(COC(=O)[C@]1(C)O)[C@H]23` is lower in growth inhibition: -14% for the first, -14.2% for the second.

Compared with `CCOC(=O)C1CCC(C(=O)OCC)N1c1ccc(C=O)cc1` (centres undefined), `CCOC(=O)NC(C)(C)CN(C(=O)OCC)c1ccccc1` is lower in growth inhibition: 16.1% for the first, -31.4% for the second.

Going from `C[n+]1ccccc1/C=C/c1cccc(O)c1` to `COc1ccc(CNc2ccccn2)cc1`, the growth inhibition falls from 14% to 10.9%.

Going from `COc1ccc(CCN2C(=O)CSC2=S)cc1OC` to `COc1ccc(C2c3cc4c(c(OC)c3CC3OCC(=O)C32)OCO4)cc1OC` (centres undefined), the growth inhibition rises from -14% to 4.25%.

First: C=C(CCC(C(=O)O)C1CCC2(C)C3=C(CCC12C)C1(C)CCC(O)C(C)(C)C1CC3)C(C)C (centres undefined)
Second: COC(=O)C(C)CN1CC(C)OC(C)C1 (centres undefined)
The growth inhibition of the first is higher: -4% for the first, -25.2% for the second.

First: CCCCCCCCCC(O)CC(=O)c1c(O)cccc1O (centres undefined)
Second: CCCCCCCCCCCCC/C=C/[C@H]1[C@@H](C(=O)OC)N1S(=O)c1ccc(C)cc1 (some centres undefined)
The growth inhibition of the first is higher: 69.8% for the first, -15.1% for the second.

First: O=C1Nc2ccccc2/C1=N/N=C/c1cc(Cl)cc(Cl)c1O
Second: Cc1cccc(-c2nc3cc(Cl)ccc3c(=O)o2)c1
The growth inhibition of the first is higher: 32.7% for the first, -10.8% for the second.

Compared with `COC(=O)C1=CCCC2CN3CCc4c([nH]c5ccccc45)C3CC12` (centres undefined), `O=C(CN1C(=O)c2ccccc2C1=O)c1ccc(Br)cc1` is higher in growth inhibition: 13.8% for the first, 14.2% for the second.

Compared with `O=C1C=CC=C/C1=C1\N=C(c2ccccc2OCC(=O)c2ccc(Br)cc2)SS1`, `Cc1ccc(OCC2OC(n3cnc4nc(N)nc(Cl)c43)CC2Oc2ccc(C)cc2)cc1` (centres undefined) is higher in growth inhibition: 10.1% for the first, 20.2% for the second.

Going from `COc1cc(-c2cc(=O)c3c(C)cc(O)cc3o2)cc(OC)c1OC` to `O=S(=O)(O)c1cc(O)c2c(O)cc(S(=O)(=O)O)cc2c1`, the growth inhibition rises from -2.1% to -0.75%.

First: CN(C)c1ccc(P(c2ccc(N(C)C)cc2)c2ccc(N(C)C)cc2)cc1
Second: O=C(O)C1(c2ccc(Cl)cc2)CCCC1
The growth inhibition of the first is lower: -17.2% for the first, 12.1% for the second.

Compared with `NC(Cc1ccccc1)C(=O)NCC(=O)NCC(=O)O` (stereo not drawn) (H-[ξF]-Gly-Gly-OH), `NNc1[nH]c(=S)[nH]c1C(N)=O` is lower in growth inhibition: 13% for the first, -29.6% for the second.

Assay: NCI Yeast Anticancer Drug Screen. Data for the mec2-1 strain (AID 157)
Settings: S. cerevisiae mec2-1 strain, at 50.0 µM, active compounds read high
How it was run: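 Vehicle-treated cultures served as reference for growth inhibition of compound-exposed mec2-1 yeast.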

Compared with `CC1(C)OC(=O)C(=Cc2c(Cl)cccc2Cl)C(=O)O1`, `Cc1c(Cl)cccc1NCN1C(=O)c2ccccc2C1=O` is lower in growth inhibition: 7.85% for the first, -6.6% for the second.

Going from `C=CCNC(=S)N/N=C\c1cc(OC)c(OC)c(OC)c1` to `COc1cc(/C=N/NC(=O)c2ccncc2)cc(OC)c1OC`, the growth inhibition falls from -44.5% to -48.5%.

Compared with `CCn1c2[n+](c3ccccc31)CCC2`, `Cn1/c(=N\N=C\C(=O)O)sc2ccccc21` is higher in growth inhibition: -35.2% for the first, -13.8% for the second.

Compared with `COc1ccc(/C=C(\C#N)c2ccc(C)cc2)cc1OC`, `COc1ccc(-c2cc(=O)c3c(C)cc(O)cc3o2)cc1OC` is lower in growth inhibition: 52.8% for the first, 7.6% for the second.

Going from `CCOC(=O)C1CCC(C(=O)OCC)N1c1ccc(C=O)cc1` (centres undefined) to `CCOc1ccc(N2C(=O)C3C4c5ccccc5C(c5ccccc54)C3C2=O)cc1` (centres undefined), the growth inhibition rises from -18.1% to 6.45%.

Going from `C[n+]1ccccc1/C=C/c1cccc(O)c1` to `COc1ccc(CNc2ccccn2)cc1`, the growth inhibition rises from -19.9% to 13.5%.

Going from `COc1ccc(CCN2C(=O)CSC2=S)cc1OC` to `COc1cc(-c2cc(=O)c3c(C)cc(O)cc3o2)cc(OC)c1OC`, the growth inhibition rises from -17.4% to -9%.

Compared with `O=C1Nc2ccccc2/C1=N/N=C/c1cc(Cl)cc(Cl)c1O`, `Cc1cccc(-c2nc3cc(Cl)ccc3c(=O)o2)c1` is lower in growth inhibition: 9.4% for the first, -13.6% for the second.

Going from `COC(=O)C1=CCCC2CN3CCc4c([nH]c5ccccc45)C3CC12` (centres undefined) to `O=C(CN1C(=O)c2ccccc2C1=O)c1ccc(Br)cc1`, the growth inhibition rises from -7.8% to 16.1%.

Compared with `CN(C)c1ccc(P(c2ccc(N(C)C)cc2)c2ccc(N(C)C)cc2)cc1`, `O=C(O)C1(c2ccc(Cl)cc2)CCCC1` is higher in growth inhibition: -15.3% for the first, 8.75% for the second.

Work on `NC(Cc1ccccc1)C(=O)NCC(=O)NCC(=O)O` (stereo not drawn) (H-[ξF]-Gly-Gly-OH) yielded a growth inhibition of -1.35%.
